Active and inactive are the calls of the source.

A short description of the test: FRG1 promoter luciferase signal modulators, primary screen, FRG1 inhibition for FSHD, cell-based, C2C12 myotubes, firefly/Renilla luciferase, luminescence (AID 1084). As to conditions: higher = more signal, called active from +8 up or from −8 down.
Consider `CC(=O)c1ccc(C(O)C2C=CC3C(=O)NC(=O)C3N2Nc2ccc(Cl)cc2Cl)cc1` (stereo unspecified), for which the z-score was 1.12 (inactive). Consider `C=CCC(OC(C)=O)[C@@H]1[C@@H](N(Cc2cccc3ccccc23)C(=O)c2ccc(C)cc2)c2cc(OCCCO)ccc2N1C(=O)c1ccc2ccccc2n1` (stereo partly specified), for which the z-score is -1.44 (inactive). With `COC(=O)[C@@H]1N=C(c2ccc(OCCCO)cc2)O[C@@H]1c1ccccc1CN=[N+]=[N-]`, the z-score was 1.81 (inactive).

As to `COc1ccc([Si](C)(C)[C@@H]2[C@@H](CCO)O[C@]3(C(=O)N(Cc4ccccc4)c4ccc(N5C(=O)c6ccccc6Oc6ccccc65)cc43)[C@H]2C)cc1`, the z-score is 0.816 (inactive). Turning to `COC(=O)[C@@]1(Cc2ccc(F)cc2)[C@H]2c3cc(C(=O)N(C)C)n(CCO)c3C[C@H]2CN1C(=O)c1ccccc1`, the z-score was -1.11 (inactive). For the compound `CC(C)(C)N1CC=CC23O[C@@H]4/C=C\CCCOC(=O)C4[C@H]2C(=O)N(CCCCCCO)[C@@H]3C1=O` (stereo partly specified), the z-score was -1.09 (inactive).

As for `C=C(CCCC)C(=O)CC[C@H](OC(C)=O)c1ccccc1OCCO`, the z-score was -0.881 (inactive).

On to `COCCOC(=O)N1C(=O)[C@@]2(c3cc(C#CCC(C(=O)OC)C(=O)OC)ccc31)[C@H](C(=O)N1CCc3cc(OC)c(OC)cc3C1)[C@H]1C(=O)O[C@H](c3ccccc3)[C@H](c3ccccc3)N1[C@@H]2c1ccc(O)cc1`, for which the z-score was 0.217 (inactive).

As to `O=C(NCCO)C1=C[C@H](Oc2ccccc2I)[C@@H](O)[C@H](NCc2ccc(F)cc2)C1`, the z-score was -0.766 (inactive). Take `C=CCC(OC(C)=O)[C@@H]1[C@@H](N(Cc2cccc3ccccc23)C(=O)c2ccc(-c3ccccc3)cc2)c2cc(OCCCO)ccc2N1C(=O)c1ccc2ccccc2n1` (stereo partly specified): the z-score was -0.612 (inactive). Regarding `COc1ccc([Si](C)(C)[C@H]2[C@H](CCO)O[C@@]3(C(=O)N(Cc4ccccc4)c4ccc(N(C=O)c5ccccc5)cc43)[C@@H]2C)cc1`, the z-score is -0.919 (inactive). For the compound `CCCC[C@H]1OB(O)C[C@H]2C1=C(C)C[C@H]1C(=O)C=CC(=O)[C@H]12`, the z-score was 0.358 (inactive).

In the case of `[N-]=[N+]=NCc1ccccc1[C@@H]1OC(c2ccc(OCCCO)cc2)=N[C@]1(Cc1ccccc1)C(=O)NCc1ccccc1`, the z-score is -2.16 (inactive).

As to `COc1ccccc1CN1C(=O)c2ccccc2[C@](Cc2ccccc2I)(C(=O)NCCCN(C)C)[C@@H]1c1ccc(CO)cc1`, the z-score is -3.16 (inactive). Consider `CCCCCCc1nc(-c2ccc(OC)nc2)cc2c1[Si](C(C)C)(C(C)C)OC2`, for which the z-score was 0.366 (inactive).

For the compound `CC(=O)n1cc(C(O)C2C=CC3C(=O)N(c4ccccc4)C(=O)C3N2Nc2ccccc2F)c2ccccc21` (stereo unspecified), the z-score was 0.625 (inactive).

For `COc1ccc(NN2C(C(O)c3cc(C(F)(F)F)cc(C(F)(F)F)c3)C=CC3C(=O)N(C4CCCCC4)C(=O)C32)cc1` (stereo unspecified), the z-score is -0.68 (inactive).

As to `CC1CC/C=C\[C@H]2OC34C=CCN(c5ccc(Cl)cc5)C(=O)[C@H]3N(CCCO)C(=O)[C@]4(C)C2C(=O)O1` (stereo partly specified), the z-score is -0.0856 (inactive). As to `O=C1NC(=O)C2C1C=CC(C(O)c1cccc(O)c1)N2Nc1ccc(Cl)cc1Cl` (stereo unspecified), the z-score is 0.203 (inactive).

`CCc1cccc(NC(=O)O[C@H]2[C@H](OC(=O)Nc3ccc4c(c3)OCO4)[C@H](OC(=O)Nc3ccc4c(c3)OCO4)[C@@H](OC)O[C@@H]2CO)c1`: the z-score was 4.53 (inactive). Turning to `C[N+](C)(C)CCCCCCNC(=O)[C@@H]1C[C@@H]2C(=O)N[C@@H](Cc3ccccc3)C(=O)N2[C@@H]1c1ccc(O)cc1`, the z-score is 2.56 (inactive). The result for `CCN(CC)c1ccc(N2CC=CC34O[C@@H]5C=CCOC(=O)[C@@H]5[C@H]3C(=O)N(CCCO)[C@@H]4C2=O)cc1` (stereo partly specified) reads 0.275 (inactive); that for `COCCCNC(=O)[C@@]1(Sc2ccc(C)cc2)CC(=O)N(C2CCCCC2)[C@@H]1c1ccc(CO)cc1I`, -3.63 (inactive); that for `COCCOC(=O)N1C(=O)[C@@]2(c3cc(C#CC4(O)CCCCCC4)ccc31)[C@H](c1ccc(OCCO)cc1)N1[C@H](c3ccccc3)[C@H](c3ccccc3)OC(=O)[C@H]1[C@@H]2C(=O)N1CCCCCCC1`, 0.222 (inactive). Consider `C=CC[C@@]12N=C(c3ccc(OCCCO)cc3)O[C@@H]1c1ccccc1N(Cc1ccccc1)C2=O`, for which the z-score is -3.36 (inactive).

For the compound `C=C(CCCC)/C(=C/C[C@H](OC(C)=O)c1cccc(OCCO)c1)c1cc(C(=O)OC)ccc1OC`, the z-score was -0.502 (inactive).

For the origin of these results see PubChem BioAssay.
